# Shown are actives, neighbours in structure and some others; about 12% of the full set was active somewhere.
# HP1b binding inh = HP1-beta chromodomain-methylated histone interaction inhibition; P83916; AlphaScreen HP1-beta / biotin-H3K9me3 peptide binding; Potency, µM (top dose mostly 114 µM), for the others: at the top dose activity change, negative = inhibition, hits mostly inhibitors; 0.56% of 390,000 active; also: nearly all actives have a fitted effect of over 70% in size
# Target sequence (P83916 whole entry, looked up): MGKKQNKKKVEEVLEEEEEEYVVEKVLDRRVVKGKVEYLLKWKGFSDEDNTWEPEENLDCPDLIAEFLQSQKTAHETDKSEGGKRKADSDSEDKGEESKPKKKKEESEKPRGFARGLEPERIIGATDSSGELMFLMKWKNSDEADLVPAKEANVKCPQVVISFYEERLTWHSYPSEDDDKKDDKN
#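 Compound inhibition of the preformed complex between 50 nM HP1-beta and 50 nM biotinylated H3K9me3 peptide was read by AlphaScreen. Buffer was PBS pH 7.4 with 0.01% Tween-20. Incubations ran 30 min at room temperature, with 10 ug/mL donor/acceptor beads.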
# Sfp PPTase inh = blocks B. subtilis Sfp PPTase activity; Biochemical Sfp PPTase activity, qHTS; 3.5% of 310,000 active; Q9F4F7; Potency, µM, for the others: largest response in the series, negative = inhibition, hits mostly inhibitors;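 also: the enzyme is Sfp with the accession as filed and its product quenches rhodamine fluorescence; 0% = enzyme reaction without inhibitor and -100% = no enzyme wells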
#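 Fluorescence-quenching assay: 15 nM Sfp-PPTase preincubated 15 min at room temperature with compound, then 5 uM rhodamine-CoA and 12.5 uM BHQ-2-labelled YbbR peptide added. Fluorescence (ex 525/em 598 nm) read at start and after 30 min; difference gives rate.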
# BAZ2B block = blocks human BAZ2B; Q9UIF8; AlphaScreen BAZ2B-H3K14Ac peptide displacement; Potency, µM (highest dose often 114 µM), inactives show at the top dose activity change, negative = inhibition, usual class: inhibitors; 4.4% of 360,000 active; AID 504333; also: % is scaled to controls: 0 for no effect and ±100 for the full control effect; nearly all actives have a fitted effect of over 60% in size
#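 BAZ2B 50 nM plus b-H3(5-23)K14Ac 50 nM, PBS pH 7.4/0.01% Tween-20, 30 min RT; compound added (max 110 uM), 30 min RT; streptavidin donor/Ni-chelate acceptor beads 10 ug/mL final, 20 min dark; AlphaScreen read.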
# G9a inh = G9a (human) methyltransferase inhibition; Q96KQ7; G9a H3K9 monomethylation, AlphaScreen, 2 h; Potency, µM (top dose mostly 102 µM), for inactives: top-dose activity, negative = inhibition, hits mostly inhibitors; 8.8% of 350,000 active; AID 504332; also: % is scaled to controls: 0 for no effect and ±100 for the full control effect; nearly all actives have a fitted effect of over 75% in size
# Target sequence (Q96KQ7 913-1193 limits assumed): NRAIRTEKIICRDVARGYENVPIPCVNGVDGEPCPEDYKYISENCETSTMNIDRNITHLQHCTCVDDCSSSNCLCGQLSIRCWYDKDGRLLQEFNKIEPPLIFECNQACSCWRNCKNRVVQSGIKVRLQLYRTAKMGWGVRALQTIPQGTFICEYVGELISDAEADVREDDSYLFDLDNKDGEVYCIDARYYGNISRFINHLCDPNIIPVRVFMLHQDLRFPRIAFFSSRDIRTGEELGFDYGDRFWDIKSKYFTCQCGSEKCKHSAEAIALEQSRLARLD
#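 Step 1: enzyme (final 20 nM) with compound, 15 min RT. Step 2: substrate peptide 500 nM and SAM 20 uM, 2 h RT. Step 3: anti-H3K9me1 antibody and AlphaScreen beads, 10 min, then plate read.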
# JMJD2A Tudor inh = inhibitors of human JMJD2A Tudor domain | O75164 | AlphaScreen JMJD2A-Tudor / H3K4me3 peptide binding | Potency, µM (series often up to 114 µM), for the others: at the highest dose activity change, negative = inhibition, hits mostly inhibitors | 4.4% of 390,000 active; also: % is scaled to controls: 0 for no effect and ±100 for the full control effect; nearly all actives have a fitted effect of over 50% in size
# L3MBTL1 inh = blocks human L3MBTL1; AlphaScreen L3MBTL1–H3K9me1 peptide binding; Potency, µM (titrated, usually from 57.1 µM), inactives show at the top dose activity, negative = inhibition, most hits filed as inhibitors; 0.66% of 230,000 active; also: % is scaled to controls: 0 for no effect and ±100 for the full control effect; nearly all actives have a fitted effect of over 60% in size
#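 Displacement of a biotinylated histone H3(1-15) peptide monomethylated at Lys9 (75 nM) from L3MBTL1 (50 nM) was measured by AlphaScreen after a 30 min room-temperature compound incubation; cefsulodin titration served as intraplate control.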
# An asterisk follows results filed as active; ? = inconclusive; nt = no result given; [ ] = remark or other dose. Calls follow the shape of the dose curve; as a rule, active = well fitted curve in the direction sought with a large enough effect; inconclusive = small, poorly fitted or top-dose-only effect, or another doubt; inactive = no such curve, though single readings can be large; an effect the other way counts as inactive or inconclusive. Potency is read from the fitted curve at half-maximal effect.
SMILES,HP1b binding inh,Sfp PPTase inh,BAZ2B block,G9a inh,JMJD2A Tudor inh,L3MBTL1 inh
COc1cccc(CNC(=O)c2ccc(CSc3nc4ccncc4n3Cc3cccc(C)c3)cc2)c1,24%,nt,-11%,-9%[59 µM],-27%,nt
Cc1cc(/C=N/NC(=O)c2cccc(F)c2)c(C)n1-c1ccccc1,-2%,6%,-32%,-46%,?,16%
CSCCC(NC(=O)c1cccc(S(=O)(=O)N2CCOCC2)c1)C(=O)Nc1cccc(C)c1 (configuration not stated),20%,-17%,-4%,10µM*,-2%,-5%
CCn1c(Cc2cccc3ccccc23)nnc1SCC(=O)Nc1nccs1,26%,13%,6%,10µM*,79µM*,-10%
Nc1nc(N)c2ncc(C(=O)CCc3ccccc3)nc2n1,-26%,0%,?,40µM*,14µM*,-11%
CCc1cccc(C)c1Nc1c(-c2ccc(N(C)C)cc2)nc2cnccn12,?,nt,16µM*,18µM*,40µM*,nt
O=[N+]([O-])c1cccnc1Oc1ccc(F)cc1,-26%,13%,-25%,-27%,-14%,-2%
CC1=C(C(=O)N2CCCCC2)C(c2ccc(Cl)cc2)n2c(nc3ccccc32)N1 (configuration not stated),34%,nt,3%,4%[59 µM],-13%,nt
Cc1ccc(NC(=O)C(=O)NCC(c2cccnc2)N2CCc3ccccc3C2)cc1 (configuration not stated),18%,nt,-14%,-28%[59 µM],-21%,nt
O=C(O)c1cccc(-c2noc(-c3ccccc3F)n2)c1,nt,nt,nt,2%[12.7 µM],-19%,nt
Cc1ccc(S(=O)(=O)N2CCN(c3nc(-c4cccs4)cc4ccccc34)CC2)cc1,27%,nt,nt,nt,-19%,nt
COc1ccc(CN2CCN(C(=O)c3ccco3)CC2)cc1OC,25µM*,-25%,40µM*,10µM*,-20%[11.4 µM],5%
CCN(CC)c1ccc(N=Cc2ccccc2[N+](=O)[O-])cc1,8.9µM*,50µM*,3.2µM*,8.9µM*,8.9µM*,28µM*
Cc1cc(C)c2c(N)c(C(=O)NN)sc2n1,50%,-10%,-35%,-43%,-6%[11.4 µM],1%
O=C(O)c1ccccc1C(=O)c1ccc(Sc2ccc(Cl)cc2)c([N+](=O)[O-])c1,-5%,14%,?,nt,-23%,-12%
O=C(NC(=O)c1ccccc1)Nc1ccc(-c2cc(C(F)(F)F)nn2-c2ccccc2)cc1,13%,nt,-46%,-7%[59 µM],-18%,nt
COc1ccc(CC(=O)NCc2cn3ccsc3n2)cc1,39%,0%,-3%,-19%,-26%,nt
O=C(O)C1C2CCC(CC2)C1C(=O)N1CCN(Cc2ccc(F)cc2)CC1 (configuration not stated),28%,35µM*,8%,?,-6%,2%
C#CCOCCOCCOCCNc1nc(N2CCN(C(=O)CCCCCCCCCCNC(=O)[C@H](CCCCN)n3cc(C)nn3)CC2)nc(N2CCN(C(=O)CCCCCCCCCCNC(=O)[C@H](CCCN=C(N)N)n3cc(C[C@@H](C)CC)nn3)CC2)n1,?,nt,?,-7%[2.33 µM],56µM*,?
COc1ccccc1NC(=O)CCN1CCCCC1,13%,nt,3%,-48%[59 µM],-12%,nt
Cc1ccc(-n2ncc3c(NCc4cccnc4)ncnc32)c(C)c1,6%,-3%,-34%,-6%,-13%,1%
CC(C)CC(NC(N)=O)C(=O)OCC(=O)Nc1ccc(OC(F)F)cc1 (configuration not stated),3%,18%,-9%,-7%,40µM*,-3%
COC(=O)c1sccc1-c1ccc(C(N)=O)o1,nt,11%,?,50µM*,nt,-8%
O=C(O)c1cccc(NS(=O)(=O)c2ccc(-c3ccc(S(=O)(=O)Nc4cccc(C(=O)O)c4)cc3)cc2)c1,24%,12%,-13%,50µM*,-27%,-12%
COCc1ccc(CN2CCCC(C(=O)Nc3ccc(-c4cccc(OC)c4)cc3)C2)o1 (configuration not stated),27%,-9%,?,?,-34%,nt
CC(=O)C1=C(C)NC(SCC(N)=O)=C(C#N)C1CC(C)C (configuration not stated),-36%,7%,-15%,7.1µM*,22µM*,nt
CSc1oc(-c2ccccc2)nc1S(=O)(=O)c1ccc(C)cc1,72%,3%,-23%,56µM*,-6%,3%
O=c1[nH]c(N/N=C/c2ccccc2Br)nnc1-c1ccccc1,24%,50µM*,-11%,-7%[59 µM],-9%,4%
